According to the supplement of paper PMC3334620:
The full ranking holds about 33,000 sequences; the median of “E-score (-0.5 to 0.5)” is about -0.013, and the highest 2% start at about 0.3. The full list was thinned out, with the highest values kept by preference.

These sequences were tested against T1, Msn1 (UniProt P22148) (assay: PBM E-score (8-mer binding enrichment) (E-score (-0.5 to 0.5)); higher = stronger / more preferred TF binding). Settings: protein concentration: 200 nM; construct: GST-full length.
T1 sequence: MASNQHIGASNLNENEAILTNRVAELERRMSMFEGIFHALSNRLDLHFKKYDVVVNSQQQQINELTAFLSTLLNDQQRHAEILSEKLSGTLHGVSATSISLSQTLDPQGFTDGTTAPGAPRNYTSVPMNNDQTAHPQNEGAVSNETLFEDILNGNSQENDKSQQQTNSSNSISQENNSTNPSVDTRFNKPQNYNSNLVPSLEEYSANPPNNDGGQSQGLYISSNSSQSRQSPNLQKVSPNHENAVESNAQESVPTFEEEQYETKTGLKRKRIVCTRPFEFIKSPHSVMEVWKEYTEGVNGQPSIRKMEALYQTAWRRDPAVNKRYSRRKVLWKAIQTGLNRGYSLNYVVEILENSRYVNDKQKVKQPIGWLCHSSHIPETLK
Method in brief: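 Using PURExpress in vitro transcription/translation, GST-tagged yeast transcription factors were made in full-length or DNA-binding-domain form. These were applied at about 100-200 nM to double-stranded universal all-10-mer Agilent arrays, and bound protein was detected with fluorescent anti-GST. Scans were normalised with masliner before the Universal PBM Analysis Suite assigned E-scores to ungapped eight-base words pooled with their reverse complements.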

Sequence | PBM E-score
CCCGAGAA | 0.0155
GTGGGAGA | -0.317
ACGGACAT | 0.473
GCTTCTAC | -0.0502
AAGACATC | 0.281
CAGGTGAA | 0.0265
GAGATCAC | -0.035
ACATGGAC | 0.326
TGCTGACA | 0.125
ATTGGTAA | 0.00511
AAGTCGCT | -0.0636
ATGCTACC | -0.126
CTACACGC | -0.145
TACACGGA | 0.303
ATGCAGTC | -0.186
AAGTCTAC | 0.0709
ATGTCATA | 0.448
TAAGAGTA | 0.0785
ATTGGACG | 0.211
AACATAAA | 0.0678
CCTGACAA | 0.202
ATTTCCCG | 0.188
CTACAATC | 0.0383
TCAGCTCA | -0.149
AATTGTGC | 0.0159

Sequence | PBM E-score
TTGCCAAA | -0.0227
TACGGAGA | -0.0508
CCAAGGAC | 0.16
CGCAGACC | -0.123
AGACAACC | 0.208
AATTGTGT | -0.0542
TAGATTCA | -0.192
AAACGCCT | -0.0244
AGAACAAA | 0.303
ATCACCTA | 0.0704
AAGTCCCG | 0.283
ACAATCTA | 0.0825
ACGTGCTA | -0.167
CTCTCCCC | -0.213
AATTTGTA | 0.28
GTGTCCCA | 0.439
CAGCGAAG | -0.193
GACAATCC | 0.355
AAGGCCAA | -0.2
TGGCGAAA | -0.095
AAAACGCC | 0.045
CTAGTGGA | -0.211
GTGTGACA | 0.17
AGTCAGGC | 0.0431
TGAGGAAA | 0.0866

Sequence | PBM E-score
CACCCACA | -0.132
ACATACAT | 0.309
AAGACAGG | 0.0873
ACTCTCCG | -0.11
ACAAATTG | 0.301
AGACAAGA | 0.3
TTCCGAAA | 0.0799
ACCTTCTC | -0.183
GATGGGGA | -0.143
CGAGACAG | -0.00132
GACAAAAC | 0.451
GAGACAAC | 0.203
CGTAGCAC | -0.0105
CACAAAAC | 0.0522
AGCGGACG | 0.0534
CGCGTGTC | 0.344
AGTGTCTC | 0.0356
ACATGTTC | 0.147
GGCAAACC | -0.244
TAAAGATA | 0.0041
AAATCTGT | 0.138
GCTGGAAA | -0.0496
CACAAGAA | 0.105
AACAATAC | 0.158
CAAGACAC | 0.183

Sequence | PBM E-score
TAAAGACA | 0.356
CCATTGTA | 0.193
GCTTTAGA | -0.0753
AACAAAAA | 0.15
CGATTGTC | 0.348
CTATCGCA | -0.201
AGAATGTG | -0.172
AAAGACCT | 0.0725
ATGTCCCC | 0.479
GGACTTTA | 0.328
ATGTCCGC | 0.44
GGGACTGA | -0.182
GATGACAC | 0.06
ACTTACTG | -0.113
AAATGTGG | 0.147
ATTGTTAA | 0.0881
ACAGCCTG | -0.0349
CCACTTAC | -0.133
CGACGACA | 0.17
AGCAAAAT | 0.174
TAGGACAA | 0.491
CTCTACGA | 0.0394
ATATCTGG | 0.045
GACAAGAC | 0.311
AGAGTCCG | 0.0522

Sequence | PBM E-score
TGATGACA | 0.299
AATGGTTG | -0.0125
AGCATACC | -0.0756
AGAATGTA | 0.167
CCAAAAGC | 0.0259
AGCAGACA | 0.0142
CGTACAAA | 0.356
CCTACCAA | 0.133
CGCCAGGC | -0.174
CGTTGCAG | -0.0934
AAACAAAA | 0.127
CACGGACC | 0.0127
GGGGCTGA | -0.148
ACGGGACC | -0.247
GACGCCAA | -0.157
AGCTCACC | -0.141
CCCTTCGG | -0.0863
CCTCGTTC | -0.202
AACAGTAG | -0.0756
CCCGACAA | 0.329
AGGACACC | 0.255
TGCACACA | 0.0221
CCAGCATC | -0.148
GCTAGTGA | -0.00743
CTGACAAA | 0.37

Sequence | PBM E-score
CACTTGTC | 0.408
GATTGTGA | 0.0853
AAATGAGT | 0.0295
AGGTCCGA | 0.132
GAAGGACC | -0.139
CTTGTTCA | -0.0388
ACAGACAG | 0.222
AAGTCCAG | 0.244
CGTATGTC | 0.359
TACAAGTA | 0.0835
AAACGTCC | 0.317
CACATTCA | -0.0795
AAGGACTG | -0.0408
TGTAGACA | 0.261
AAGTATGC | -0.0157
GATGACAA | 0.336
CCCGGACC | -0.11
CAGGTTGG | -0.102
GGGACCAA | -0.0643
ACTTGTCC | 0.467
GGAGACCA | -0.0845
ATATGACC | -0.0751
CAGACATC | 0.246
GTACAATA | 0.332
CCACAACC | -0.0582

Sequence | PBM E-score
CCAATGTA | 0.0173
AGACAAAC | 0.446
ACGACAAT | 0.24
TGTGCGAA | -0.0498
GAAGGCTC | -0.291
ATCTTGCA | 0.0688
ATGCTGTC | 0.0368
AATATTGT | 0.35
GCCAGGAC | 0.212
AAGGCTAG | 0.0752
GCTGGACA | 0.276
ATTTCTCG | 0.255
AAATATGC | -0.0194
AAACGTCT | 0.24
AAACATAC | -0.0227
CAAGCGTA | -0.0459
TAATGAAA | 0.226
GATAAGGC | 0.0376
AATGTCAA | 0.3
CGACCCCA | -0.177
AGTGGGGA | -0.185
AGGTCCAC | -0.067
